This is a sample that favours compounds with a hit; in the whole collection about 9.4% have one here.
ELG1 genotoxic – qHTS screen for small molecules that induce genotoxicity in human embryonic kidney (HEK293T) cells expressing luciferase-tagged ELG1; HEK293T ELG1-luciferase reporter, luminescence, 16 h; Potency, µM (top dose mostly 46 µM), for the others: top-dose activity change, positive = activation, most hits filed as activators; 330,000 compounds, 1.3% hits; also: % of control where 0% means no effect; nearly all actives have a fitted effect of over 60% in size
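Quantitative HTS format in 1536-well plates. HEK293T ELG1-luciferase reporter cells receive test compound and are incubated 16 hr at 37 °C, 5% CO2; ONE-Glo added, 30 min room temperature, then luminescence read.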
SMN2 splice up – qHTS Assay for Enhancers of SMN2 Splice Variant Expression | Potency, µM (top dose mostly 46.1 µM), for the others: at the highest dose activity change, positive = activation, hits mostly activators | AID 1458, 2008 | 210,000 compounds, 2.8% hits | HEK293 SMN2-luciferase splicing reporter, luminescence, 30-36 h; also: % of control where 0% means no effect; nearly all actives have a fitted effect of over 55% in size
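qHTS luciferase splicing reporter: luminescence rises when SMN2 exon 7 is included in transfected HEK293 cells. Compound exposure lasted 30-36 h at 37C, with 4.5 mM final sodium butyrate as control, followed by a ONE-Glo read.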
FLuc modulator – qHTS profiling assay for firefly luciferase inhibitor/activator using purifed enzyme and Km concentrations of substrates (counterscreen for miR-21 project); Luciferin 4-monooxygenase (Photinus pyralis), P08659; purified FLuc, Km substrates, luminescence inhibition; Potency, µM (highest dose often 57.5 µM), without a hit: at the top dose activity change, negative = inhibition, actives largely listed as inhibitors; 360,000 compounds, 6.9% hits; AID 588342, 2011;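 also: plate controls were vehicle for no effect and reference inhibitor for full effect; nearly all actives have a fitted effect of over 55% in size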
Target sequence (P08659 whole entry, looked up): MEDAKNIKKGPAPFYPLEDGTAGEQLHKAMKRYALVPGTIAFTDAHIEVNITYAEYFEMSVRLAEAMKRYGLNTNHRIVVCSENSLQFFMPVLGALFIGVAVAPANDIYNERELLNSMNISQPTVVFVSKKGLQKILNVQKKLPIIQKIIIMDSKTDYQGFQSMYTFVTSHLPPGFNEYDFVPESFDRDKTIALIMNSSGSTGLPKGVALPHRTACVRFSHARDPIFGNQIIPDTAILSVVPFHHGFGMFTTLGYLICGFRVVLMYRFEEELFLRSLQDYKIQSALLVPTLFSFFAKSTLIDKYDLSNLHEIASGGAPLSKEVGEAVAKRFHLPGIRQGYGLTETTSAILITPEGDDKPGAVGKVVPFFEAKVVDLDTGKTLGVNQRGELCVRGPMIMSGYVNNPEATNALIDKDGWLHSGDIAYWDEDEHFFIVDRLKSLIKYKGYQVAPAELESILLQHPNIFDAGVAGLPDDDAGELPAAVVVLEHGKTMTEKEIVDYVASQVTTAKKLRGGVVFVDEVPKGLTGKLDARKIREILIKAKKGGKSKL
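Purified P. pyralis luciferase (10nM final) with 10uM D-luciferin and 10uM ATP (Km levels) in 50mM Tris acetate pH 7.5, 10mM Mg acetate, 0.01% Tween-20, 0.05% BSA; qHTS 6-point titration, ~60 µM downward; luminescence read.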
NPC1 prom act – qHTS Assay for NPC1 Promoter Activators. Potency, µM (doses to about 9.22 µM), without a hit: top-dose activation, usual class: activators. 320,000 compounds, 2.4% hits. Huh7 NPC1 promoter luciferase reporter, 24 h. AID 485313, 2010; also: % of control where 0% means no effect; nearly all actives have a fitted effect of over 60% in size
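Stably transfected Huh7 (NPC1 promoter→luciferase), 1500 cells/well in Opti-MEM + 10% FBS, 2 h settle, then compound 24 h at 37 °C. Luminescence after 10 min with Amplite reagent.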
ELG1 DNA repair – qHTS screen for small molecules that inhibit ELG1-dependent DNA repair in human embryonic kidney (HEK293T) cells expressing luciferase-tagged ELG1. AID 504467, 2011. HEK293T ELG1-luciferase reporter, luminescence, 16 h; DNA damage induced by 5-fluorouridine. Potency, µM (top dose mostly 46.1 µM), for the others: top-dose activity change, negative = inhibition, actives largely listed as inhibitors. 330,000 compounds, 2.3% hits; also: % is scaled to controls: 0 for no effect and ±100 for the full control effect; nearly all actives have a fitted effect of over 55% in size
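Luminescence from the luciferase reporter, measured 30 min after ONE-Glo reagent at room temperature, was the read-out. Beforehand, 2,000 cells per well were exposed for 16 hr at 37 °C to 5-fluorouridine together with compound or vehicle.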
Rab9 promoter act – qHTS Assay for Rab9 Promoter Activators | Huh7 Rab9 promoter-luciferase reporter, luminescence, 24 h | AID 485297, 2010 | Potency, µM (titrated, usually from 9.22 µM), inactives show at the top dose activation, negative = inhibition, hits mostly activators | 320,000 compounds, 2.8% hits; also: % of control where 0% means no effect; nearly all actives have a fitted effect of over 60% in size
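Using Huh7 cells stably transfected with Rab9 promoter–luciferase, compounds were incubated 24 h at 37 °C, 5% CO2; luciferase luminescence was read 10 min after reagent addition.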
An asterisk follows results filed as active; u = inconclusive; x = no result shown; [ ] = remark or other dose. Calls follow the shape of the dose curve; as a rule, active = well fitted curve in the direction sought with a large enough effect; inconclusive = small, poorly fitted or top-dose-only effect, or another doubt; inactive = no such curve, though single readings can be large; an effect the other way counts as inactive or inconclusive. Potency is read from the fitted curve at half-maximal effect.

SMILES	ELG1 genotoxic	SMN2 splice up	FLuc modulator	NPC1 prom act	ELG1 DNA repair	Rab9 promoter act
CCOC(=O)c1oc2ccccc2c1COC(=O)C(C)NC(=O)c1ccco1 (stereo not drawn)	1%	x	0%	0%	12%	7%
COc1ccc(CC(=O)Nc2ccc(C(=O)Nc3nccs3)cc2)cc1OC	-5%	2%	-6%	-3%	11%	1%
Cc1ccc(Oc2c(C)nc(-c3ccccc3)[nH]c2=O)cc1	-10%	x	-2%	-3%	u	-6%
Cc1ccc(C(=O)N2c3nc(-c4ccco4)nn3C3(CCCCC3)[C@@H]3CCCC[C@@H]32)cc1	x	x	-1%	x	x	x
Cc1ccc2nc(-c3ccccn3)[nH]c2c1	u	x	1.3µM*	u	u	0.35µM*
COc1ccc(-n2c(/C=C/c3ccccc3F)nc3cc(OC)c(OC)cc3c2=O)cc1Cl	x	x	1%	x	x	x
Cc1ccccc1OCC(=O)Nc1ccccc1OCc1cc(=O)n2ccccc2n1	x	x	11µM*	x	x	x
COc1ccc2c(c1)/C(=N/N1C(=O)c3ccccc3C1=O)C(=O)N2	9%	-20%	-10%	5%	-18%	-5%
COc1ccc(Nc2n[nH]c(C)c2[N+](=O)[O-])cc1	u	29%	u	22%	u	3.5µM*
Cc1nc2nc(-c3ccco3)[nH]n2c(=O)c1C	-5%	10%	-14%	0%	11%	-4%
CCn1c(-c2ccccc2SC)n[nH]c1=S	0%	-6%	-4%	-4%	-5%	-5%
CCOc1ccc(C(=O)NCC(=O)OCC(=O)Nc2ccc(C)c(S(=O)(=O)N(C)C)c2)cc1	2%	1%	4.8µM*	-3%	15%	-3%
COc1ccccc1NC(=O)c1cc2c(=O)oc3ccc(C)cc3c2s1	x	18%	-1%	x	x	x
Cc1ccc(C)c(S(=O)(=O)N2CCN(C(=O)c3sccc3C)CC2)c1	-6%	x	-2%	-2%	-15%	-8%
O=C(COc1cccc(NC(=O)c2ccccc2)c1)c1ccc(F)cc1	-7%	-58%	15µM*	5%	u	-2%
C/C(N)=C(/C#N)C(=O)COC(=O)c1cc2c(s1)CCCC2	u	24%	15µM*	1%	11%	-19%
COc1ccc(S(=O)(=O)c2cn(C)c3cc(N4CCOCC4)c(F)cc3c2=O)cc1	x	x	-1%	x	x	x
CCOC(=O)c1c(C)[nH]c(C)c1S(=O)(=O)NCC(=O)N1CCN(c2cccc(C)c2)C(C)C1 (stereo not drawn)	x	x	-2%	x	x	x
CC(C)(C)c1ccc(C(=O)Nc2onc3c2CCCC3)cc1	x	11µM*	0.34µM*	x	x	x
Cc1cc2c(cc1S(=O)(=O)N(C)CC(=O)Nc1cccc(C#N)c1)OCC(=O)N2	x	x	3%	x	x	x
Cn1cc(-c2ccno2)c(C(=O)O)n1	2%	9%	3%	-2%	6%	-12%
Cc1ccc(-c2cc(N)n[nH]2)cc1	0%	u	u	5%	14%	3%
CC(=O)[C@H]1CC[C@H]2[C@@H]3C=CC4=CC(=O)CC[C@@]4(C)[C@H]3CC[C@]12C	x	-10%[20.6 µM]	x	x	x	x
Clc1cnc(N/N=C/c2ccco2)c(Cl)c1	u	5.6µM*	11µM*	1.4µM*	u	0.79µM*
COc1ccccc1-c1nc(-c2ccc(C)nc2OC)no1	8.2µM*	13µM*	4.3µM*	4µM*	u	2µM*
OC1CCN(c2cc(-c3ccccc3)nc3cc(-c4ccc(F)cc4)nn23)CC1	-15%	-3%	1%	-2%	13µM*	-3%
O=C(O)c1ccc(-c2nc(-c3cccc(C(F)(F)F)c3)cs2)cc1	4%	2%	u	24%	u	-2%
O=C(CCc1nc2ccccc2[nH]1)NCc1ccc2c(c1)OCO2	1%	-5%	-1%	1%	21%	-1%
